The source made the active and inactive calls. How the source made its calls: active means hit-call score of the fitted dose curve at least 0.9, where 1 is the maximum; inactive means score below 0.9.
Assay: CEETOX_H295R_CORTIC: CeeTox H295R High-throughput Steroidogenesis Assay for Corticosterone (CORTIC) (AID 2283437)
Settings: actives raise or lower the signal
Outline: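 Medium corticosterone was quantified by tandem mass spectrometry following 48 hours of chemical exposure (0.1% DMSO) in human H295R cells previously stimulated 48 hours with 10 uM forskolin. Viability checked by MTT; chemicals diluted and retested when viability fell below 70%.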
In the case of `Clc1ccccc1C(c1ccccc1)(c1ccccc1)n1ccnc1`, the AC50 is reported as 1.95 nM (active). In the case of `O=C1CCC(C2CCCCC2)CC1`, the outcome is reported as “inactive”. In the case of `CC(C)(c1cc(Br)c(O)c(Br)c1)c1cc(Br)c(O)c(Br)c1`, the outcome is reported as “inactive”. With `Cc1oc2c(NC(=O)c3c(Cl)cccc3Cl)cccc2c1C(C)(C)O` the outcome was “inactive”. In the case of `CCCCCCCCN(C)CCCCCCCC`, the outcome is reported as “inactive”.

Assay: CEETOX_H295R_CORTISOL: CeeTox H295R High-throughput Steroidogenesis Assay for Cortisol (AID 2283438);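 further: cortisol secreted into medium quantified by LC-MS/MS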
Settings: actives raise or lower the signal
Outline: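 Read-out: cortisol in culture medium by reverse-phase C18 HPLC with ESI-positive tandem MS, after MTBE liquid-liquid extraction. Cells: human adrenal H295R, forskolin-primed (10 uM, 48 h) before 48 h chemical exposure in 0.1% DMSO.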
With `O=C(O)Cn1c(=O)n(Cc2ccc(Br)cc2F)c(=O)c2ccc(Cl)cc21` the outcome was “inactive”. For `O=c1c(-c2ccc(O)cc2)coc2cc(O)cc(O)c12`, the AC50 was 12400 nM (active). For `Cc1c2ccccc2c(C)c2c1ccc1ccccc12`, the outcome was “inactive”. For `CCCCCCCCOC(=O)c1cc(O)c(O)c(O)c1`, the outcome was “inactive”. With `Cc1cc2c(cc1C(F)(F)F)N(C(=O)Nc1ccc(Oc3cccnc3C)nc1)CC2` the AC50 was 588 nM (active). With `CC(C)(C)c1cc(/C=C2\SC(N)=NC2=O)cc(C(C)(C)C)c1O` the outcome was “inactive”. For `NC(=O)c1nc(-c2cccc(-c3cc(F)ccc3OCC(F)(F)C(F)(F)F)c2)n[nH]1`, the outcome was “inactive”. For `CCCCCCCCCCCC[N+](C)(C)C`, the outcome was “inactive”. In the case of `Cc1ccc2oc(CN(Cc3ccccc3)C(=O)Nc3c(F)cc(F)cc3F)c(-c3ccc(Cl)cc3)c2c1`, the outcome is reported as “inactive”. In the case of `O=C(Nc1ccc(Cl)cc1)Nc1ccc(Cl)c(Cl)c1`, the outcome is reported as “inactive”. For `CC(=O)N1CCN(c2ccc(OC[C@H]3CO[C@](Cn4ccnc4)(c4ccc(Cl)cc4Cl)O3)cc2)CC1`, the AC50 was 895 nM (active). For `CCCCOC(=O)c1ccc(O)cc1`, the outcome was “inactive”. For `OC12N=C(c3ccccc3)SC1Cc1cc(Cl)ccc12` (centres undefined), the AC50 was 28500 nM (active). In the case of `C[C@]12CC[C@@H]3c4ccc(O)cc4CC[C@H]3[C@@H]1CC[C@H]2O`, the AC50 is reported as 2170 nM (active).

— PubChem BioAssay (EPA / NIEHS)
